Screens from PubChem.
Vc quorum ag: inducers of Vibrio cholerae quorum light production without autoinducers; 350,000 compounds, 0.16% hits; V. cholerae BH1578 lux reporter, luminescence, 6 h; activation, % at 18.7 µM; in the data active = activation mostly above about 9.7%, no sharp cut-off; inconclusive = no clear call, values can overlap the other calls; inactive = mostly below about 3.7%
BoNT A protease: BoNT A light chain protease inhibition | multiplex microsphere protease substrate cleavage, flow cytometry | inhibition, % at 10 µM | 360,000 compounds, 0.17% hits | AID 588499; also: plate controls were buffer without enzyme for full effect and enzyme alone for no effect
Anthrax LF prot: anthrax lethal factor protease inhibition; P15917; multiplex microsphere protease cleavage assay, LF; inhibition, % at 10 µM; 360,000 compounds, 0.12% hits; AID 588501; also: plate controls were buffer without enzyme for full effect and enzyme alone for no effect
BoNT F protease: BoNT F light chain protease inhibition; Multiplex microsphere protease cleavage assay, flow cytometry; inhibition, % at 10 µM; 360,000 compounds, 0.22% hits; AID 588497; in the data active = inhibition above about 35%, passing the limit was not always enough; inconclusive = no clear call, values can overlap the other calls; also: plate controls were buffer without enzyme for full effect and enzyme alone for no effect
Bead autofluor: flagged as autofluorescent in microsphere protease counterscreen | compound autofluorescence counterscreen, microsphere flow cytometry; hits give high values | fluorescence intensity (concentration not given with the values) | 360,000 compounds, 3.1% hits; in the data active = fluorescence intensity above about 16000; inconclusive = no clear call, values can overlap the other calls
MazF activator: activators of E. coli MazEF toxin-antitoxin RNase. activation, % at 20 µM. FAM/BHQ RNA-DNA oligo cleavage fluorescence, 5 h. P0AE70. 350,000 compounds, 0.32% hits; in the data active = activation above about 50%
Target sequence (P0AE70 whole entry, looked up): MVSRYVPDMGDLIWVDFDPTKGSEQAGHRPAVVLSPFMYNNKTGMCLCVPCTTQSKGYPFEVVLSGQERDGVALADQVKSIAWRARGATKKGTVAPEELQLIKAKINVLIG
BoNTA LC inh 1: BoNT/A light chain protease inhibition. shares compounds with BoNT F protease. multiplex microsphere protease assay, flow cytometry. inhibition, % at 10 µM. 720 compounds, 3% hits; in the data active = inhibition above about 32%
BoNT-F LC CP1: inhibitors of Botulinum neurotoxin F light chain protease; multiplex microsphere protease cleavage assay, flow cytometry; AID 602140; inhibition, % at 10 µM; shares compounds with BoNT F protease; 720 tested, under 10 active; call rule not given here
LF protease CP1: inhibitors of Bacillus anthracis lethal factor protease; 720 tested, under 10 active; inhibition, % at 10 µM; multiplex microsphere protease cleavage assay, LF; shares compounds with BoNT F protease; call rule not given here
Numbers without * were called inactive; i = inactive; ? = inconclusive; . = no result shown; + = active, no number. In the library only some 3.9% were active in any assay of this set; here they are far more common. Rule as the data show it, unless noted: active = inhibition above about 30%; inconclusive = no clear call, values can overlap the other calls; inactive = below that.

SMILES	Vc quorum ag	BoNT A protease	Anthrax LF prot	BoNT F protease	Bead autofluor	MazF activator	BoNTA LC inh 1	BoNT-F LC CP1	LF protease CP1
CCOC(CNc1c([N+](=O)[O-])c(=O)n(C)c(=O)n1C)OCC	-0.6	-0.2	-0.9	0.3	2555	4.1	.	.	.
CC(C)(C)n1nnnc1C(c1ccccc1)N1CCN(C(=O)c2ccco2)CC1 (centres undefined)	.	-0.2	3.4	0.3	4532	.	.	.	.
COc1ccc(C)cc1S(=O)(=O)Nc1ccc2c(c1)OCCO2	2.3	0.5	1.0	-1.0	3592	8.5	.	.	.
CCCc1c(C(=O)N/N=C/c2ccccc2C(F)(F)F)nnn1-c1nonc1N	-3.1	0.7	-3.9	-0.2	5261	32.0	.	.	.
COc1ccc(Cl)cc1NC(=O)C1CC(c2c(F)cccc2Cl)=NO1 (centres undefined)	i	1.3	-4.3	36.7*	3506	5.8	0.3	-5.1	-0.6
O=C(COc1ccc(-c2ccccc2)cc1)NNC(=O)Nc1ccccc1	-0.8	1.9	-0.3	7.2	2844	-11.6	.	.	.
COc1ccc(C2c3c(ccc4ccccc34)Oc3ncn4nc(Cc5ccccc5)nc4c32)cc1OC (centres undefined)	-0.3	-0.1	0.2	1.8	2209	-9.3	.	.	.
CC(C)CCn1c(-c2nonc2N)nc2ccccc21	-0.5	1.1	-7.2	32.3	3532	0.4	-0.6	-3.5	-2.5
CCN(CCCNC(=O)c1c(C)cc(=O)oc1C)c1ccccc1	i	1.0	-5.7	4.6	10261	2.0	.	.	.
Cc1ccc(S(=O)(=O)n2cccc2/C=C/[N+](=O)[O-])cc1	i	0.5	-5.9	2.4	2903	-24.2	.	.	.
CNc1cc(C)c(C#N)c2nc3ccccc3n12	-4.1	0.4	32.2*	7.4	3969	0.7	0.3	-1.4	-4.8
COc1ccc(Cn2nnnc2C(c2cc3cc(C)ccc3[nH]c2=O)N2CCOCC2)cc1 (centres undefined)	i	0.4	0.2	0.6	22468*	0.1	0.2	-6.1	0.7
Nc1ccccc1NC1CCCCC1	-0.3	74.3*	14.6	-30.1	2264	11.2	16.6	-16.0	14.8
CCCn1c2ccccc2c2nc3ccccc3nc21	-0.3	57.0*	31.2*	-6.4	4676	-6.8	12.3	4.0	8.7
CCC(C)(C)n1nnnc1C(c1cc2cc(C)cc(C)c2[nH]c1=O)N1CCN(C(=O)c2ccco2)CC1 (centres undefined)	i	1.1	-3.3	4.8	5067	-10.6	0.4	-0.9	2.0
CCn1cc(CNC(=O)c2c(-c3c(Cl)cccc3Cl)noc2C)c(C)n1	-0.3	4.2	1.7	35.3*	2081	-0.9	-0.8	-6.4	-1.8
COc1ccc(CCNC(=O)c2cc3cc(Cl)ccc3nc2N)cc1OC	.	-0.2	0.4	-6.1	6317	.	.	.	.
CC(=O)N1CCN(S(=O)(=O)c2cccc(C(=O)NCCc3ccc(Cl)cc3)c2)CC1	1.7	-4.9	-3.9	-1.5	?	-1.0	.	.	.
CCOc1ccccc1N1CCN(Cc2ccc(Br)s2)CC1	-0.8	-0.3	-5.7	-9.7	5915	-0.5	.	.	.
COCc1ccc(C(=O)N2CCCC(CNC(=O)c3ccc(F)cc3)C2)o1 (centres undefined)	0.4	.	.	.	.	7.6	.	.	.
Cc1cc2cc(CNC(=O)c3cccs3)ccc2n1C	2.0	79.0*	-2.7	-71.5	1271	11.7	15.2	-33.5	1.6
CCOc1cc(CNCC(O)c2ccccc2)cc(Cl)c1OC (centres undefined)	-0.3	3.6	-0.8	41.4*	2453	-2.1	0.8	-10.8	-2.5
CCCCn1c(SCC(=O)NCc2ccco2)nc2ccccc2c1=O	-0.6	.	.	.	.	-8.5	.	.	.
Cn1c(=O)c(/C=C/c2ccccc2)nc2ccccc21	-0.7	48.8*	15.9	2.9	2731	2.7	39.9*	7.2	20.6
CCCCC(=O)NCc1ccc2c(c1)cc(C)n2C	-16.4	42.9*	46.7*	16.8	10959	-6.0	1.5	-5.2	-0.7
SMILES	Vc quorum ag	BoNT A protease	Anthrax LF prot	BoNT F protease	Bead autofluor	MazF activator	BoNTA LC inh 1	BoNT-F LC CP1	LF protease CP1
CC(C(=O)NCc1ccccc1Cl)n1cc([N+](=O)[O-])cn1 (centres undefined)	-1.3	-1.0	-15.1	37.7*	3781	4.8	0.5	-3.7	-0.7
CCN1C[C@@H]2[C@@H]3C(=O)N(Cc4ccccc4)C(=O)[C@@H]3[C@](C)(C1=O)N2C(=O)c1ccc(F)cc1	i	-0.2	1.5	3.2	4160	4.5	.	.	.
Cc1cc(Br)ccc1-n1[nH]c(C)c(C=Nc2cccc3nsnc23)c1=O	-0.3	14.3	5.5	9.9	5167	18.1	.	.	.
CC(C)/C=N/Nc1nc(-c2ccc(Br)cc2)cs1	-0.2	1.0	-1.8	-2.8	2241	-5.9	.	.	.
CCN(Cc1ccccc1)C(c1cc2ccc(C)cc2[nH]c1=O)c1nnnn1CCOC (centres undefined)	-0.6	?	?	i	?	7.7	3.3	-9.7	2.7
Cc1cc2cc(CNC(=O)C(C)Oc3ccccc3)ccc2n1C (centres undefined)	-3.1	90.0*	-10.2	-56.9	2556	-0.8	3.8	-4.3	2.2
Cc1cc2cc(CNC(=O)Nc3ccccc3)ccc2[nH]1	-0.1	54.8*	-84.2	-117.0	3218	3.4	6.3	-45.8	-7.6
COC(=O)CCSc1cc([N+](=O)[O-])cc2c1c(C1OCCO1)nn2-c1ccccc1	i	32.9*	14.2	5.2	2047	-5.0	7.6	0.4	2.3
COc1cccc(C2=NOC(C(=O)NCc3ccc(F)cc3)C2)c1 (centres undefined)	-2.8	-1.2	-2.5	-7.2	9856	-4.2	.	.	.
O=C1CC(N2CCN(c3ccc(Cl)cc3)CC2)C(=O)N1c1ccc(F)cc1 (centres undefined)	-0.7	2.6	-3.3	56.5*	3880	4.4	-1.5	1.1	-3.0
N#Cc1cnn(-c2ncnc3sc4c(c23)CCCC4)c1N	i	-0.6	0.3	-16.8	5002	-2.4	.	.	.
CCCCN(C(=O)C(C)(C)Oc1ccc(Cl)cc1)c1c(N)n(CCC)c(=O)[nH]c1=O	-0.4	0.3	-5.5	-8.9	3411	7.4	.	.	.
CCOc1ccc(NC(=O)CN(C)C(=O)c2ccc(OCC3CCCO3)cc2)cc1OCC (centres undefined)	-0.3	1.7	-2.3	8.4	5455	4.7	.	.	.
COCCN1C(=O)N(c2cccc(C)c2)C(=O)C1CC(=O)Nc1ccc(OC)cc1 (centres undefined)	-0.3	0.6	3.1	37.2*	3457	-2.3	-0.1	0.6	-1.3
